# Compound activity from PubChem.
# SARS 3CLpro inh = SARS-CoV 3CLpro protease inhibition; P0C6X7; recombinant SARS-CoV 3CLpro, quenched FRET peptide cleavage; inhibition, % at 6 µM; 290,000 compounds, 0.14% hits; in the data active = inhibition above about 12%
# GDH-TPI counter-1 = counter-screen for M. tuberculosis FBA inhibitors: GDH-TPI coupled enzymes. GDH-TPI coupled enzyme counterscreen, NADH absorbance. inhibition, % at 4.8 µM. 360,000 compounds, 1.2% hits. AID 588335; in the data active = inhibition above about 30%;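 also: 0% = DMSO wells and 100% = wells lacking the enzyme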
# PrPC TRFRET = cell surface PrPC inhibition, primary TR-FRET screen. inhibition, % at 13.8 µM. P04156. 370,000 compounds, 0.43% hits. TR-FRET read-out; in the data active = inhibition above about 24%; also: 0% = median of the test wells and 100% = reference compound wells
# Vc quorum ag = induces V. cholerae light production without autoinducers | V. cholerae BH1578 lux reporter, luminescence, 6 h | activation, % at 18.7 µM | 350,000 compounds, 0.16% hits; in the data active = activation mostly above about 9.7%, no sharp cut-off
# Mtb FBA inh = inhibits M. tuberculosis FBA enzyme | inhibition, % at 1 µM | P9WQA3 | purified M. tuberculosis FBA, fluorescence read-out | 360,000 compounds, 2.3% hits;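 also: 0% = vehicle and 100% = reference inhibitor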
# Target sequence (P9WQA3 whole entry, looked up): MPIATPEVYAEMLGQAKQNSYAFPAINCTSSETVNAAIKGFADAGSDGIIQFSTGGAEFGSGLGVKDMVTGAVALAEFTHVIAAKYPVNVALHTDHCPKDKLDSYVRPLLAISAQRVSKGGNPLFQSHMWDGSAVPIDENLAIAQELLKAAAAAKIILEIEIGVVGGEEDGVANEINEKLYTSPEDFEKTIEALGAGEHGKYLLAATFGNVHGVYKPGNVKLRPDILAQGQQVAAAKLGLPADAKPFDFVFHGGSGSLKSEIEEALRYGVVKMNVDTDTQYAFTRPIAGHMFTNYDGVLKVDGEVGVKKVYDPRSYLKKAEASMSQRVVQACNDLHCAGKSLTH
# Mtb FBA inh conf = Mtb FBA inhibition, confirmed | shares compounds with Mtb FBA inh | purified M. tuberculosis FBA, fluorescence read-out | inhibition, % at 1 µM | 5,600 compounds, 78% hits | AID 651616;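 also: 0% = vehicle wells and 100% = reference inhibitor wells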
# GDH-TPI counter-2 = GDH-TPI inhibition counter-screen for FBA inhibitors; shares compounds with Mtb FBA inh; GDH-TPI coupled enzyme counterscreen, fluorescence; inhibition, % at 1 µM; 5,600 compounds, 81% hits; in the data active = inhibition above about 10%
# GDH-TPI DR = inhibits GDH-TPI coupling enzymes in dose response | shares compounds with Mtb FBA inh | GDH-TPI coupled enzyme assay, fluorescence, artifact counterscreen | IC50, µM | 170 compounds, 79% hits | AID 652145; call rule not given here
# An asterisk follows results filed as active; i = inactive; nt = no result shown; + = active, no number. Compounds with a hit are over-represented: about 3.9% of the library has one in this group of screens. Rule as the data show it, unless noted: active = inhibition above about 27%; inactive = the rest.
SMILES,SARS 3CLpro inh,GDH-TPI counter-1,PrPC TRFRET,Vc quorum ag,Mtb FBA inh,Mtb FBA inh conf,GDH-TPI counter-2,others
CCN(C(=O)COC(=O)c1ccc(Cl)cc1N)C1CCCCC1,3.4,17.1,-0.4,0.6,30.6*,93.2*,86.6*,
CC(=O)Nc1ccc(S(=O)(=O)N(C)CC(=O)Nc2nc3ccccc3[nH]2)cc1,nt,-1.1,-2.5,-0.7,-2.1,nt,nt,
O=c1c2ccccc2n(CC(O)CN2CCOCC2)c2ccccc12 (centres undefined),-2.5,6.9,-11.7,-7.7,32.9*,5.2,-1.0,
COc1ccc(Cn2c(=N)c(C(=O)NCC3CCCO3)cc3c(=O)n4ccccc4nc32)cc1 (centres undefined),-5.6,14.7,-52.8,-0.6,8.6,nt,nt,
Clc1ccc(-n2c(SCc3cccc4ccccc34)nnc2-c2ccco2)cc1,nt,nt,4.8,nt,nt,nt,nt,
CC(C)(CO)NS(=O)(=O)c1ccc2c(c1)oc(=O)c1cc(S(=O)(=O)NC(C)(C)CO)ccc12,3.2,9.1,4.4,i,81.0*,4.6,-10.0,
C[C@H](O)[C@@H]1C(=O)N2CCc3c([nH]c4ccccc34)[C@@H]2C[C@@H]1N(C)S(=O)(=O)c1ccccc1,nt,10.9,-20.6,-0.3,71.9*,+,+,
CCCOc1ccc(C(=O)N2CCC(Oc3cccnc3)CC2)cc1,nt,nt,4.1,nt,nt,nt,nt,
Cc1ccc(C)c(-n2c3nc(=O)n(C)c(=O)c-3cc3ccccc32)c1,-2.7,19.0,-26.2,-0.5,100.3*,+,+,
CC(=O)Nc1ccc(NC(=O)C2(C)Cc3c(-c4ccc5c(c4)OCO5)ccnc3O2)cc1 (centres undefined),nt,0.0,16.0,-0.4,52.3*,6.1,-5.8,
COCCNc1oc(/C=C/c2cccc(OC)c2)nc1S(=O)(=O)c1ccccc1,nt,31.9*,8.6,-0.3,47.2*,123.0*,89.4*,
CC(=O)Nc1nc2ccccc2[nH]1,1.3,-3.5,3.7,-0.5,-1.6,nt,nt,
Cc1cc(=O)oc2cc(OCC(=O)N3CCN(c4ccc(F)cc4)CC3)ccc12,1.7,20.5,3.6,-0.6,6.5,nt,nt,
CCOC(=O)C1CCN(C(=O)Nc2ccc3nc(C)c(C)nc3c2)CC1,-4.5,11.4,1.3,1.0,78.1*,114.6*,77.1*,
Cc1ccc(-c2cc(-c3nnc(SCC(=O)NCC(C)C)n3N)c3ccccc3n2)cc1,-0.8,0.8,-10.9,i,15.7,nt,nt,
CCN(CC(=O)Nc1c(F)cccc1F)C(=O)c1ccc2c(c1)C(=O)N(c1ccccc1C)C2=O,nt,7.5,-6.6,-0.7,4.0,nt,nt,
O=C(CN1C(=O)/C(=C\c2cccc(Br)c2)Oc2ccccc21)NCCCN1CCOCC1,7.3,14.9,-14.0,-0.5,33.4*,161.8*,130.4*,
COC(=O)[C@]1(C#N)CC(=O)N(Cc2ccc(Cl)cc2)[C@@H]1c1ccc(OC)cc1,nt,nt,-2.3,nt,nt,nt,nt,
Brc1ccc(-c2cn3c(n2)SCC3)cc1,1.9,-4.8,-2.9,-0.6,2.4,nt,nt,
[O-]c1c[n+](-c2ccc(-[n+]3cc([O-])on3)cc2)no1,-0.2,6.7,-39.7,i,-2.8,nt,nt,
O=C(NCc1ccccc1)Nc1cccn(Cc2ccccc2)c1=O,4.2,0.0,9.7,-0.3,12.6,nt,nt,
CC(C)(C)c1ccc(/C=N/NC(=S)NCc2ccccc2)cc1,4.8,12.9,4.0,-0.2,-1.0,nt,nt,
CCN(CC)c1ccc2cc(-c3nc4ccccc4n3C)c(=O)oc2c1,-13.8,15.5,0.6,-0.9,40.3*,6.8,-4.2,
COC(=O)C1=C(C)N(C)C(=NCc2ccc3c(c2)OCO3)NC1c1cccc(C(F)(F)F)c1 (centres undefined),nt,nt,-15.3,nt,nt,nt,nt,
COCc1cc(C)nc(N)c1C#N,nt,2.6,-5.5,0.5,29.5*,+,+,
SMILES,SARS 3CLpro inh,GDH-TPI counter-1,PrPC TRFRET,Vc quorum ag,Mtb FBA inh,Mtb FBA inh conf,GDH-TPI counter-2,others
Cc1cccc2c(N)c3c(nc12)N(C)CC3,-1.7,-4.3,0.3,i,30.6*,77.2*,45.0*,
CC1(C(=O)Nc2ccccc2)Cc2c(-c3ccc4c(c3)OCO4)ccnc2O1 (centres undefined),nt,3.6,3.0,i,47.5*,24.5,9.9,GDH-TPI DR=4.48*
CN(c1ccccc1)S(=O)(=O)c1ccc(Cl)c(C(=O)OCC(=O)c2c(N)n(C)c(=O)n(C)c2=O)c1,nt,1.4,1.7,i,1.7,nt,nt,
O=C(Nc1ccc(C(=O)Nc2ccccc2Cl)cc1)c1cccnc1,-0.6,0.3,1.4,-0.3,-0.1,nt,nt,
CC(=O)Nc1ccc(OCCOc2ccc(NC(C)=O)cc2)cc1,-1.0,0.7,-3.4,i,-0.7,nt,nt,
CCOC(=O)c1ccc2ncc(C(=O)OCC)c(NCc3ccco3)c2c1,3.3,18.0,2.9,i,62.5*,8.1,1.1,
Nc1ccccc1C(=O)NCc1ccco1,6.2,1.4,1.8,i,52.3*,83.2*,59.3*,
c1ccc(-c2nc3nc4ccccc4nc3n2Cc2ccco2)cc1,-4.1,25.7,-29.9,-0.6,2.7,nt,nt,
COc1ccc2c(c1)[C@@]1(OCCC=C[C@H]1C)C(=O)N2Cc1ccccc1C(F)(F)F,nt,nt,-1.9,nt,nt,nt,nt,
COCc1cc(C)[nH]c(=O)c1C#N,0.7,18.1,4.3,i,66.2*,53.4*,41.4*,
Oc1ccc(Cl)cc1CNc1cnc2ccccc2c1,-0.6,30.0,6.8,1.7,34.5*,+,169.5*,
CCCOC(=O)c1cc(-c2ccc(C=O)o2)ccc1Cl,-0.8,27.6,0.4,-0.3,97.3*,7.0,-4.5,
Cc1nc2cc(-c3cccs3)[nH]n2c(=O)c1C,1.1,1.5,nt,i,45.9*,11.1,2.0,GDH-TPI DR=5.65*
Cc1nc2nc(-c3ccc(F)cc3)cn2nc1C,-0.5,8.8,-12.0,0.9,50.4*,43.0*,38.0*,
CS(=O)(=O)c1ccc(-c2cnc3c(NC=O)cc(-c4ccsc4)cn23)cc1,nt,18.6,-6.7,1.3,28.6*,166.5*,135.8*,
Cc1cc(C)c(C#N)c(N2CCOCC2)n1,-0.6,8.3,-2.3,i,25.5,nt,nt,
N#Cc1cnc2ncnn2c1-c1ccccc1,2.1,4.0,10.7,i,-1.7,nt,nt,
O=c1cc(-c2ccccc2)oc2ccc(Br)cc12,nt,9.7,1.9,9.1,3.9,nt,nt,
CC(N)c1csc(Nc2ccc(C(=O)c3ccccc3)cc2)n1 (centres undefined),nt,23.0,-13.9,i,-0.2,nt,nt,
Cc1ccc(SCC(=O)OCC(=O)N(CCC#N)c2ccccc2)cc1,nt,-5.6,4.4,i,0.1,nt,nt,
COC(=O)[C@]12CCCCC=C1N(CCC1=CCCCC1)C(=O)[C@H](CC(=O)NCC13CC4CC(CC(C4)C1)C3)C2,nt,nt,-5.3,nt,nt,nt,nt,
